# Assay results taken from article PMC7862700, “An all-to-all approach to the identification of sequence-specific readers for epigenetic DNA modifications on cytosine”.
# How the values were obtained:
# Experiment in all cases: DAPPL (digital affinity profiling via proximity ligation, sequencing); 10 mM Tris-HCl pH 7.5, 50 mM NaCl, 1 mM DTT, 4% glycerol, room temperature, 30 min; GST-TFs on glutathione beads, 16-mer random dsDNA library, 0.1% formaldehyde crosslink after washing; high values mean tight binding
# FLI1 = target: T1, FLI1 (Homo sapiens, UniProt Q01543 1-452); conditions: protein: recombinant; tags: N-terminal GST; dsDNA, one strand shown
# T1 sequence: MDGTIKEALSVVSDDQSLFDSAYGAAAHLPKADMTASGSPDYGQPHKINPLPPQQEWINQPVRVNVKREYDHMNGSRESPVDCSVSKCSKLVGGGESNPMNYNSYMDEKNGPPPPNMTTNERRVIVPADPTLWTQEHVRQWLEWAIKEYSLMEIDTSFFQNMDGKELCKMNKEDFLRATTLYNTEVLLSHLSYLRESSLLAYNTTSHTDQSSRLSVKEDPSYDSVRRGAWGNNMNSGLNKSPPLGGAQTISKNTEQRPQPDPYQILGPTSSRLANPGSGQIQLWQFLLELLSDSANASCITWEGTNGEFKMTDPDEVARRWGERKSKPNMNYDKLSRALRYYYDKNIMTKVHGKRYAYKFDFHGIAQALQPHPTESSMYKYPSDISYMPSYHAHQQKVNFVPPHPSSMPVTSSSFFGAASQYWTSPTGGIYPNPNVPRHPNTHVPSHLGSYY
# Method in brief: (§1)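 Human transcription factors were made in yeast as GST fusions, captured on glutathione beads and barcoded with DNA. With a tag-only sample included, the pool was incubated with 200 nmole of a random double-stranded 16-mer DNA library in Tris/NaCl/DTT/glycerol buffer at room temperature for 30 min, then crosslinked with 0.1% formaldehyde after washing, ligated by proximity, amplified and sequenced. For binding signal, each hexamer's read frequency for a factor is divided by its frequency for the tag-only sample.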
# ELK1 = target: T2, ELK1 (Homo sapiens, UniProt P19419 1-428); conditions: protein: recombinant; tags: N-terminal GST; dsDNA, one strand shown
# T2 sequence: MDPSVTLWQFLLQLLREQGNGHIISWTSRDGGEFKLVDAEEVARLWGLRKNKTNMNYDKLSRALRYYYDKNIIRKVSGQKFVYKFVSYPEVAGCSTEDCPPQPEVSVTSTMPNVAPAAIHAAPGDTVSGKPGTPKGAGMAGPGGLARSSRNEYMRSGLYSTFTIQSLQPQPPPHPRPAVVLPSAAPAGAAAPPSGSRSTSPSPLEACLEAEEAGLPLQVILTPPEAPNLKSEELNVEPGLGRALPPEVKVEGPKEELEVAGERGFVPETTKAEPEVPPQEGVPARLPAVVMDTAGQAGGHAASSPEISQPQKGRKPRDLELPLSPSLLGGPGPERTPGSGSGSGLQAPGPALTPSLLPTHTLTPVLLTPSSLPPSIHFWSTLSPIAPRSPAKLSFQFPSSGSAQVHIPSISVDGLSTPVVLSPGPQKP
# Method in brief: as §1
# GABPA = target: T3, GABPA (Homo sapiens, UniProt Q06546 1-454); conditions: protein: recombinant; tags: N-terminal GST; dsDNA, one strand shown
# T3 sequence: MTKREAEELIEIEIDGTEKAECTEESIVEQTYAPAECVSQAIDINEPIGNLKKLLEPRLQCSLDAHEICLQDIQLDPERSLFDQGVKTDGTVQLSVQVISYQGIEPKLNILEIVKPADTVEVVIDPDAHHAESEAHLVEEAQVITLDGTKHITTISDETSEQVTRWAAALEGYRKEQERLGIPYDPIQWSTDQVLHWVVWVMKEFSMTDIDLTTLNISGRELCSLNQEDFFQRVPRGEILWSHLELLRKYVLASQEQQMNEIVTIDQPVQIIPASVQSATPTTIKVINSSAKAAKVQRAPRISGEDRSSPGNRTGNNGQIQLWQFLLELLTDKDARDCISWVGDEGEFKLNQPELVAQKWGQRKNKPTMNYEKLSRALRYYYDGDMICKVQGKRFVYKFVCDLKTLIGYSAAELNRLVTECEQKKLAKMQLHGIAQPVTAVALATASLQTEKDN
# Method in brief: as §1
# ERG = target: T4, ERG (Homo sapiens, UniProt P11308 1-479); conditions: protein: recombinant; tags: N-terminal GST; dsDNA, one strand shown
# T4 sequence: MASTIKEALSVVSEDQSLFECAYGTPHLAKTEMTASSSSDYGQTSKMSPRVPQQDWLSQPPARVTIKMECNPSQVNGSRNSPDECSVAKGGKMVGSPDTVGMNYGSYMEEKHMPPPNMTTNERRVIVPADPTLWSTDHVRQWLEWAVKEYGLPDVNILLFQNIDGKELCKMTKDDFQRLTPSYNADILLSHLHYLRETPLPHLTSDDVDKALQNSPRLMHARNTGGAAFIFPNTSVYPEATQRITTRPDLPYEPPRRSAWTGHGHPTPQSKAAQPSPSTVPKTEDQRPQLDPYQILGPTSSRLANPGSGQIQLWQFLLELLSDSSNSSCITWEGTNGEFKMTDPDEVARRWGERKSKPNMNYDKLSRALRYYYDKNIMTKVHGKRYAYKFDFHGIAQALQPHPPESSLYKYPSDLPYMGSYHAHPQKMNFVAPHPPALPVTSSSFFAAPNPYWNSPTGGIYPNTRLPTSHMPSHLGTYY
# Method in brief: as §1
# ELF1 = ELF1 (Homo sapiens, UniProt P32519 1-619); conditions: protein: recombinant; tags: N-terminal GST; dsDNA, one strand shown
# Method in brief: as §1
# EHF = target: T5, EHF (Homo sapiens, UniProt Q9NZC4 1-300); conditions: protein: recombinant; tags: N-terminal GST; dsDNA, one strand shown
# T5 sequence: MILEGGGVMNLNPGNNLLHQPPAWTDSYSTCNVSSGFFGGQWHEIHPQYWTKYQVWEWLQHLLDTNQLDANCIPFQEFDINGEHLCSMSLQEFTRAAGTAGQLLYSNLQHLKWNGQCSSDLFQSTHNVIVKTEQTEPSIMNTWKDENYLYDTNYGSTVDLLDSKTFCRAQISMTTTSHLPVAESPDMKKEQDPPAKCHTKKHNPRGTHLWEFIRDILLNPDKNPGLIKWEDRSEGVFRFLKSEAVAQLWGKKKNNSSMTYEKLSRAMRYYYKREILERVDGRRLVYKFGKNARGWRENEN
# Method in brief: as §1
# SPI1 = SPI1 (Homo sapiens, UniProt P17947 1-270); conditions: protein: recombinant; tags: N-terminal GST; dsDNA, one strand shown
# Method in brief: as §1
# SPIB = SPIB (Homo sapiens, UniProt Q01892 1-262); conditions: protein: recombinant; tags: N-terminal GST; dsDNA, one strand shown
# Method in brief: as §1
# ELK3 = target: T6, ELK3 (Homo sapiens, UniProt P41970 1-407); conditions: protein: recombinant; tags: N-terminal GST; dsDNA, one strand shown
# T6 sequence: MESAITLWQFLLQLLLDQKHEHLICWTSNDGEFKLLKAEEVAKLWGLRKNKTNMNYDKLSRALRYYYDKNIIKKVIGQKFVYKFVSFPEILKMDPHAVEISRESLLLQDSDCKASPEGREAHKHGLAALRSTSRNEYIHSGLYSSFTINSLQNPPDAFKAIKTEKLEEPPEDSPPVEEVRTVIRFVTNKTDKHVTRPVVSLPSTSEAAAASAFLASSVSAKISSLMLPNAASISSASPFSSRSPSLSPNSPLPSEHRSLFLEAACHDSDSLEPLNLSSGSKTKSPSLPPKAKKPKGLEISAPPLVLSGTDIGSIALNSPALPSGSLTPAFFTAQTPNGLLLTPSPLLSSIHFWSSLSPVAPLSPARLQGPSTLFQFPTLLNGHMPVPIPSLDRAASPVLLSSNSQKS
# Method in brief: as §1
# FEV = target: T7, FEV (Homo sapiens, UniProt Q99581 1-238); conditions: protein: recombinant; tags: N-terminal GST; dsDNA, one strand shown
# T7 sequence: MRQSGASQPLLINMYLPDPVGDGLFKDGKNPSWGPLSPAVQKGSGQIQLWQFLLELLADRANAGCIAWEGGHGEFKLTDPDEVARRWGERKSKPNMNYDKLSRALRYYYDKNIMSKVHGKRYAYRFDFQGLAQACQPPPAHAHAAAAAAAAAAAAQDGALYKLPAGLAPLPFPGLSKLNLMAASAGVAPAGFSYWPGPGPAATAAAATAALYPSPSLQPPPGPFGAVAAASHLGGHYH
# Method in brief: as §1
# ETV5 = ETV5 (Homo sapiens, UniProt P41161 1-510); conditions: protein: recombinant; tags: N-terminal GST; dsDNA, one strand shown
# Method in brief: as §1
# HSF1 = HSF1 (Homo sapiens, UniProt Q00613 1-529); conditions: protein: recombinant; tags: N-terminal GST; chain copies: 3; dsDNA, one strand shown
# Method in brief: as §1
# SPIC = target: T8, SPIC (Homo sapiens, UniProt Q8N5J4 1-248); conditions: protein: recombinant; tags: N-terminal GST; dsDNA, one strand shown
# T8 sequence: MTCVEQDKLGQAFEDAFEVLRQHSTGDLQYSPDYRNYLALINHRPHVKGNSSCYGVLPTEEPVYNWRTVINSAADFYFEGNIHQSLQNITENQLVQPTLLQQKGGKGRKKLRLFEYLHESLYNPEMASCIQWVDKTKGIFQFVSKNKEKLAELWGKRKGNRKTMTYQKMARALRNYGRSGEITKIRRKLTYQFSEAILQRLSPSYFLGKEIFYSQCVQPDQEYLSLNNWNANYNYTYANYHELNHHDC
# Method in brief: as §1
# ELF4 = ELF4 (Homo sapiens, UniProt Q99607 1-663); conditions: protein: recombinant; tags: N-terminal GST; dsDNA, one strand shown
# Method in brief: as §1
# ETV2 = target: T9, ETV2 (Homo sapiens, UniProt O00321 1-342); conditions: protein: recombinant; tags: N-terminal GST; dsDNA, one strand shown
# T9 sequence: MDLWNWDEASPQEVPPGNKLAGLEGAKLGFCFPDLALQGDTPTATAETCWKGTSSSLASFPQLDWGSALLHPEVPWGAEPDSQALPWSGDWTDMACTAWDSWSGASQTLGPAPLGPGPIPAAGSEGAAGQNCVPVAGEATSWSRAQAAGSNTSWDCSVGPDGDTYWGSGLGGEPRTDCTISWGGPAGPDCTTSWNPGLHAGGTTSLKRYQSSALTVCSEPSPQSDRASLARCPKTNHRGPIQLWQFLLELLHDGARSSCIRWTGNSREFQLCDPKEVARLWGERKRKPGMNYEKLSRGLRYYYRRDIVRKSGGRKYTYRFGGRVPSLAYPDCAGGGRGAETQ
# Method in brief: as §1
# CRX = CRX (Homo sapiens, UniProt O43186 1-299); conditions: protein: recombinant; tags: N-terminal GST; dsDNA, one strand shown
# Method in brief: as §1
# ETV1 = ETV1 (Homo sapiens, UniProt P50549 1-477); conditions: protein: recombinant; tags: N-terminal GST; dsDNA, one strand shown
# Method in brief: as §1
# Sequence of ELF4 (Q99607 whole entry): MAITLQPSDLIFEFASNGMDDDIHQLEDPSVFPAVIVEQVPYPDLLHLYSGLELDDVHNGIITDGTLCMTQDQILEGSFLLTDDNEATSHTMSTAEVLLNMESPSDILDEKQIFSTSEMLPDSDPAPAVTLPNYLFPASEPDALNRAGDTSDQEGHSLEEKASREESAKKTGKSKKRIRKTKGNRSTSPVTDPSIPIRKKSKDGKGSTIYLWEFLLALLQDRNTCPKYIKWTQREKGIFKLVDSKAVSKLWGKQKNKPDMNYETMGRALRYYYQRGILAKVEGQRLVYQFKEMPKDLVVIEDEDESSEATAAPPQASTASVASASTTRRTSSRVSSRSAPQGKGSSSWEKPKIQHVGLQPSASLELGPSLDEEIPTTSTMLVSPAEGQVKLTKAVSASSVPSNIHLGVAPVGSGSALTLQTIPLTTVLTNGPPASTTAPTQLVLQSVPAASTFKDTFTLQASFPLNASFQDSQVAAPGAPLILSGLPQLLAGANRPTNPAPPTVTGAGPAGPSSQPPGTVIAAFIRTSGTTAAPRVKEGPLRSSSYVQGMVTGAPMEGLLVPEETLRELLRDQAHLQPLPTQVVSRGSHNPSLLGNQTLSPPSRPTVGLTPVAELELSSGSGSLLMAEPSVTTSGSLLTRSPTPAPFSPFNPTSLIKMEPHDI
# Sequence of CRX (O43186 whole entry): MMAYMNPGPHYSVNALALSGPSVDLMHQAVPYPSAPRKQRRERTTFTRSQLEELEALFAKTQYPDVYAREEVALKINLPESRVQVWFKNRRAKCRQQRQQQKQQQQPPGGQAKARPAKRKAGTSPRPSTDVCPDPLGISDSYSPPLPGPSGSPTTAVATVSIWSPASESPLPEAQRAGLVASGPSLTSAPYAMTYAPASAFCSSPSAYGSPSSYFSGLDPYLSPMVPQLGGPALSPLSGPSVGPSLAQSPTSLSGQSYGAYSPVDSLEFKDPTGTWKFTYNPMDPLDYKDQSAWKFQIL
# Sequence of ETV5 (P41161 whole entry): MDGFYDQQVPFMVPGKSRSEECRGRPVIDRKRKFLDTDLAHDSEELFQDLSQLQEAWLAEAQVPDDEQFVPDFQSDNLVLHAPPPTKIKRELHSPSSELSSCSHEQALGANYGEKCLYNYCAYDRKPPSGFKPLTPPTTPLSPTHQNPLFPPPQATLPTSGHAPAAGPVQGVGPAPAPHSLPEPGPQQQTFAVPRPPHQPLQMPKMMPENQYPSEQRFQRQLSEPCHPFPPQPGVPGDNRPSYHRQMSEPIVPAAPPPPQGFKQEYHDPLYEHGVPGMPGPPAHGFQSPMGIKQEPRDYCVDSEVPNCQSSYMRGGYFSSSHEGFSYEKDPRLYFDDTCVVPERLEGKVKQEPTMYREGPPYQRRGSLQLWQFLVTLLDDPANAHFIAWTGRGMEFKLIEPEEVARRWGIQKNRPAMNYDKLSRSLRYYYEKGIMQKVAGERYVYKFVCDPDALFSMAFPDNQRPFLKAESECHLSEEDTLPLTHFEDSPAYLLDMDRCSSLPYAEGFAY
# Sequence of SPIB (Q01892 whole entry): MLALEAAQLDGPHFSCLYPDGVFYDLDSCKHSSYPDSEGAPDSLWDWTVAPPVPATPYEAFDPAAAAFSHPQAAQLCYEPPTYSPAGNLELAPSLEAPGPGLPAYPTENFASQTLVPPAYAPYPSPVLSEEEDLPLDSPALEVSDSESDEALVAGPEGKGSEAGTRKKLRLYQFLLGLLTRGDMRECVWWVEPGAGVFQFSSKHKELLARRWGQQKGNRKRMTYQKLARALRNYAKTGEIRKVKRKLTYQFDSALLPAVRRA
# Sequence of ETV1 (P50549 whole entry): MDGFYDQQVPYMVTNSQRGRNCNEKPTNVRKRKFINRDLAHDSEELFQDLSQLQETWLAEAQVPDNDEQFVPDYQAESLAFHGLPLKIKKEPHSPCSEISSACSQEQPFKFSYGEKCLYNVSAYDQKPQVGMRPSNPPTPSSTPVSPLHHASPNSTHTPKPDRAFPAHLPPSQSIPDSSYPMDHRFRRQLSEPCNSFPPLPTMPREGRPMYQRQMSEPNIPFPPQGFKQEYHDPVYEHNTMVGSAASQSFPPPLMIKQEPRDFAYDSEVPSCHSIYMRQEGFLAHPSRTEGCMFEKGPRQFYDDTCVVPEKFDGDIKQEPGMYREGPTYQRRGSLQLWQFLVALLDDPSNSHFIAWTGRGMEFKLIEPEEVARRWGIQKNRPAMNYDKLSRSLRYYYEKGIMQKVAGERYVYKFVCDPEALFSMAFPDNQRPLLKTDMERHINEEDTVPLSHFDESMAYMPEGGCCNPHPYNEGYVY
# Sequence of ELF1 (P32519 whole entry): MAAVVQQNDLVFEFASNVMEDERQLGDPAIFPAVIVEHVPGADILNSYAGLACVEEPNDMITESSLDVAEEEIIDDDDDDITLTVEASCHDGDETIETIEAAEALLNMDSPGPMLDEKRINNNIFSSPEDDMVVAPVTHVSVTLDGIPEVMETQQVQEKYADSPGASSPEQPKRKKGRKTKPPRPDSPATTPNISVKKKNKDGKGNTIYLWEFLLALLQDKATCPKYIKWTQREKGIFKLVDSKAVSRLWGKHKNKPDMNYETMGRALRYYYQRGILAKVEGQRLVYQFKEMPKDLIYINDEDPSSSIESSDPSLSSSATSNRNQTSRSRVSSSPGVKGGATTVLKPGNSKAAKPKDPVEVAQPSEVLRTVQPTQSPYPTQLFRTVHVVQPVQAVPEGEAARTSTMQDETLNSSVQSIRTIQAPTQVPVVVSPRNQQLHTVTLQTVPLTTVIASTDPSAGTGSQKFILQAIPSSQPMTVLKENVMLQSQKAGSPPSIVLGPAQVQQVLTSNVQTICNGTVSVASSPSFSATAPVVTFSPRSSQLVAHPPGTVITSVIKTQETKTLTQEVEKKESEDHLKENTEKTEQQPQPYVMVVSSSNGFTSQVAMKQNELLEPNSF
# Sequence of HSF1 (Q00613 whole entry): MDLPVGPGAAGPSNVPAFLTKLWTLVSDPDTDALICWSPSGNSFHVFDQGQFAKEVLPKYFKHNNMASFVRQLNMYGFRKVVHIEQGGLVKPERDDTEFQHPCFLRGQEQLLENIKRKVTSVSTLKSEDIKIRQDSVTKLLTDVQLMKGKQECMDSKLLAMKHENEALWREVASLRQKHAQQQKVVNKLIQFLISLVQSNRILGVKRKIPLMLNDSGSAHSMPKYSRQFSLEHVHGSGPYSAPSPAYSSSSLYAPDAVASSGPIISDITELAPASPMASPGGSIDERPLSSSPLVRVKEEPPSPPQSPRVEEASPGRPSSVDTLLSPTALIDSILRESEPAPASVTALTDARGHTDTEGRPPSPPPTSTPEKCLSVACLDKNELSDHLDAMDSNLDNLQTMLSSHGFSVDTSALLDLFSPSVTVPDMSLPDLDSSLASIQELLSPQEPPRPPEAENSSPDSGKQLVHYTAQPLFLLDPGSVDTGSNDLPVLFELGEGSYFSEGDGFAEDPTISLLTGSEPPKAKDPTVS
sequence,measurement,setting,value
CGAGCT,binding signal,FLI1,"1.02 fold enrichment (6-mer frequency, TF over GST control)"
same,binding signal,ELK1,"1.02 fold enrichment (6-mer frequency, TF over GST control)"
same,binding signal,GABPA,"1.09 fold enrichment (6-mer frequency, TF over GST control)"
same,binding signal,ERG,"1.04 fold enrichment (6-mer frequency, TF over GST control)"
same,binding signal,ELF1,"1.06 fold enrichment (6-mer frequency, TF over GST control)"
same,binding signal,EHF,"1.13 fold enrichment (6-mer frequency, TF over GST control)"
same,binding signal,SPI1,"1.03 fold enrichment (6-mer frequency, TF over GST control)"
same,binding signal,SPIB,"1.04 fold enrichment (6-mer frequency, TF over GST control)"
same,binding signal,ELK3,"1.06 fold enrichment (6-mer frequency, TF over GST control)"
same,binding signal,FEV,"1.03 fold enrichment (6-mer frequency, TF over GST control)"
same,binding signal,ETV5,"1.01 fold enrichment (6-mer frequency, TF over GST control)"
same,binding signal,HSF1,"1.24 fold enrichment (6-mer frequency, TF over GST control)"
same,binding signal,SPIC,"1.25 fold enrichment (6-mer frequency, TF over GST control)"
same,binding signal,ELF4,"1.07 fold enrichment (6-mer frequency, TF over GST control)"
same,binding signal,ETV2,"1.05 fold enrichment (6-mer frequency, TF over GST control)"
same,binding signal,CRX,"1.04 fold enrichment (6-mer frequency, TF over GST control)"
same,binding signal,ETV1,"1.15 fold enrichment (6-mer frequency, TF over GST control)"
